# Shown are actives, neighbours in structure and some others; about 2.8% of the full set was active somewhere.
# KCNH2 WT inh: qHTS for Inhibitors of KCHN2 3.1: Wildtype qHTS; Voltage-gated inwardly rectifying potassium channel KCNH2 (Homo sapiens), Q12809; U2OS, BacMam KCNH2, thallium flux FluxOr; hits give low values; activity change, % at 1.84 µM; 340,000 tested, 0.37% active;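 active = maximum activity change below -70%; inconclusive = maximum activity change between -70% and -50%; inactive = maximum activity change above -50%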; note: % is set by controls: 0 for no effect and ±100 for the full control effect
#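 U2OS cells were transduced with wild-type KCNH2 virus (2.03 x 10^8 / mL) for 4 h at room temperature, then cultured overnight at 37 C. Thallium flux was read with FluxOr dye. Rate constants were normalized to DMSO controls.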
# GLP1R cytotox: qHTS of GLP-1 Receptor Inverse Agonists: Cytotox Screen; HEK293 cAMP-luciferase reporter cells, luminescence, 24 h; Potency, µM (titrated, usually from 38.3 µM), for inactives: at the highest dose activity change, negative = inhibition, actives largely listed as inhibitors; 410,000 tested, 0.13% active; AID 624418, 2012;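 note: loss of luciferase light is scored as toxicity; potency is the fitted concentration of half-maximal effect; % is set by controls: 0 for no effect and ±100 for the full control effect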
#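 MLSMR compounds, 24 hr on cells at 37 deg C/5% CO2; luminescence after luciferase reagent (12 min RT). Inhibition counted as the undesired cytotoxic outcome.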
# KCNH2 3.1 block: qHTS for Inhibitors of KCHN2 3.1: Mutant qHTS; 340,000 tested, 0.95% active; activity change, % (tested at about 1.8 µM); Potassium voltage-gated channel subfamily H member 2, brain isoform KCNH2 3.1 (human); U2OS KCNH2 3.1, thallium flux FluxOr; hits give low values; AID 720553, 2013;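 active = maximum activity change below -70%; inconclusive = maximum activity change from -70% to -50%; inactive = maximum activity change above -50%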;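 note: thallium influx rate constant from kinetic fluorescence after stimulation buffer; % is set by controls: 0 for no effect and ±100 for the full control effect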
#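 FluxOr-based Tl+ influx in U2OS cells transduced with KCNH2 3.1 virus; rate constants normalized to DMSO controls.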
# GLP1R inv ag: qHTS of GLP-1 Receptor Inverse Agonists (Inhibition Mode) | HEK293 GLP-1R CRE-luciferase, luminescence, 24 h; GLP-1R form is constitutively active | Potency, µM (doses to about 38.3 µM), inactives show top-dose activity change, negative = inhibition, hits mostly inhibitors | 410,000 tested, 1.6% active; note: potency is the fitted concentration of half-maximal effect; % is set by controls: 0 for no effect and ±100 for the full control effect; nearly all actives have a fitted effect of over 55% in size
#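 Assay principle: reduced luminescence from a cAMP-responsive reporter in HEK293 cells co-expressing a constitutively active GLP-1R. Conditions: 24 hr compound incubation, 37 deg C, 5% CO2.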
# GLP1R ag: qHTS of GLP-1 Receptor Agonists. Glucagon-like peptide 1 receptor (Homo sapiens), P43220. HEK293 GLP-1R CRE-luciferase, luminescence, 4-6 h; cells express a hypersensitive GLP-1R form. Potency, µM (series often up to 45.6 µM), for the others: at the highest dose activation, usual class: activators. 380,000 tested, 0.007% active; note: potency is the fitted concentration of half-maximal effect; % of control where 0% means no effect
# GLS inh: qHTS for Inhibitors of Glutaminase (GLS); 410,000 tested, 0.21% active; Potency, µM (top dose mostly 45.5 µM), inactives show at the highest dose activity change, negative = inhibition, hits mostly inhibitors; GLS enzymatic activity, qHTS titration; Glutaminase kidney isoform, mitochondrial (Homo sapiens), O94925; note: potency is the fitted concentration of half-maximal effect; % is set by controls: 0 for no effect and ±100 for the full control effect
#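 Glutamate formation by hKGA was monitored fluorometrically using coupled glutamate oxidase, HRP and Amplex Red. Substrate was added as 1 mM L-glutamine solution; incubation was 30 min at RT after an initial read.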
# Numbers without * were called inactive; ? = inconclusive; . = no result shown. Unless noted, calls come from the whole dose curve; as a rule, active = well fitted curve in the direction sought with a large enough effect; inconclusive = small, poorly fitted or top-dose-only effect, or another doubt; inactive = no such curve, though single readings can be large; an effect the other way counts as inactive or inconclusive.
SMILES,KCNH2 WT inh,GLP1R cytotox,KCNH2 3.1 block,GLP1R inv ag,GLP1R ag,GLS inh
COc1ccccc1N1CCN(C(=O)CSc2nc3ccccc3nc2N2CCCCC2)CC1,-11,1%,-4,5µM*,6%,0%
Nc1ncnc(Sc2ncccn2)c1[N+](=O)[O-],-12,11µM*,6,?,-5%,-2%
COc1ccc(-n2c(=O)c3c(c4cc(OC)ccc4n3C)n(C)c2=O)cc1,.,1%,.,2%,0%,0%
CNS(=O)(=O)c1cc(N(C)S(=O)(=O)c2ccc(C)cc2)c(C)cc1C,14,-3%,1,-28%,3%,-8%
Cc1ccc(S(=O)(=O)NNC(=O)Nc2ccc(C)c(C)c2)c(C)c1,-2,-6%,-16,?,6%,17%
Cc1ccccc1-c1nc(CN2CCC(C(=O)NCCC3=CCCCC3)CC2)c(C)o1,-78*,3%,-71*,-12%,0%,.
Cc1c(C(=O)N2CCC(C)CC2)c(S(=O)(=O)Nc2ccc(OC(F)(F)F)cc2)c(C)n1C,.,-1%,.,?,.,5%
COc1ccc(C(=O)CSc2nnc(CNc3ccc(C)cc3C)n2Cc2ccco2)cc1,11,-20%,-34,0%,-1%,-3%
CCCOC1CCCN(C(=O)c2ccc(OC3CCN(C(=O)COC)CC3)cc2)C1 (centres undefined),-7,10µM*,.,11µM*,-6%,0%
Cc1nc(SCC(=O)NCC(F)(F)F)c2c(-c3cccs3)csc2n1,-10,-9%,-1,?,-5%,2%
CCOc1ccccc1NC(=O)CN(c1ccc(OC)c(OC)c1)S(=O)(=O)c1ccc(C)cc1,-10,-16%,-108*,-6%,-8%,0%
Cc1cccc(N(C)S(=O)(=O)c2ccc3[nH]cc(C(=O)N4CCOCC4)c(=O)c3c2)c1,-8,-12%,-16,10%,-20%,-2%
CNC(=S)N1N=C(c2ccc(OC)cc2)CC1c1ccc(Cl)cc1Cl (centres undefined),37,4%,16,?,12%,3%
COc1ccc(S(=O)(=O)N2CCCc3ccccc32)cc1[N+](=O)[O-],13,-13%,-10,11µM*,22%,-3%
O=C(CN1CCN(S(=O)(=O)N2CCCCCC2)CC1)Nc1ccc(Br)cc1,-101*,8%,?,?,1%,1%
O=C1NC[C@H](CC2CCCCC2)N(CCc2cccc3ccccc23)C1=O,.,6%,.,15%,9%,-2%
CC/C(O)=N/S(=O)(=O)c1ccc(-c2c(-c3ccccc3)noc2C)cc1,.,.,.,.,0%,4%
O=C(N/N=C/c1ccccc1OC(=O)c1ccc2c(c1)OCO2)c1cccc(F)c1,13,?,0,10µM*,0%,-14%
CCOc1ccc(CNS(=O)(=O)c2c(C(=O)N3CCC(C)CC3)c(C)n(C)c2C)cc1OC,.,-3%,.,11%,.,4%
CC(C)NC(=O)C1(C)CSCC(=O)N1CC(F)(F)F (centres undefined),.,5%,.,6%,.,.
CN(C)C1=NC[C@H](Cc2ccccc2)N1CCCC1CCCC1,-32,6%,-102*,12%,0%,0%
CCc1cccc(NC(=O)COc2cc(=O)n(CC)c3ccccc23)c1,.,1%,.,0%,.,1%
Cc1ccc(Oc2ncccc2/C=N/OCc2ccc(Cl)c(Cl)c2)cc1,6,0%,?,10µM*,-8%,0%
Cc1cc(C)c(NC(=O)CSc2ncc3c(n2)-c2cc(Cl)ccc2N(C)S3(=O)=O)c(C)c1,.,-14%,.,-29%,.,-1%
Clc1ccc(C(c2ccccc2)N2CCN(c3ccccn3)CC2)cc1 (centres undefined),4,13%,1,?,4%,4%
SMILES,KCNH2 WT inh,GLP1R cytotox,KCNH2 3.1 block,GLP1R inv ag,GLP1R ag,GLS inh
CCOC(=O)c1c(C)[nH]c(CCC(=O)NCc2ccc(CC)cc2)c1C,.,3%,.,-13%,.,4%
CCOc1ccc2nc(N(CCN(CC)CC)C(=O)/C=C/c3cccs3)sc2c1,?,-1%,-80*,3%,-2%,5%
COc1cccc(C(=O)NCCc2csc3nc(-c4ccccc4F)nn23)c1OC,.,-20%,.,-4%,.,-1%
c1ccc(C(Cc2nc(-c3ccccn3)no2)c2ccccc2)cc1,-14,1%,-22,10µM*,-8%,2%
CCOCCc1nn2c(=O)cc(COC(=O)c3ccc(NC(=O)c4ccc(F)cc4)cc3)nc2s1,.,32%,.,12%,.,0%
COc1ccc(/C=N/N2C(C)CCCC2C)cc1O (centres undefined),1,5%,-3,5%,0%,11µM*
O=C(CSc1n[nH]c(-c2ccccn2)n1)Nc1cccc(Cl)c1,2,?,-70*,-12%,-1%,10%
CCC1Oc2ccccc2N(CC(=O)NC2CCCCC2)C1=O (centres undefined),22,3%,2,?,5%,-29%
CN(C)CCCNC(=O)/C(=C/c1ccc(-c2ccc([N+](=O)[O-])cc2)o1)NC(=O)c1ccccc1,?,92%,-99*,?,-4%,2%
CCOc1ccccc1CN1CCN(Cc2[nH]c3ccccc3c2C)CC1CCO (centres undefined),-18,-24%,-74*,?,3%,11%
Cc1ccc(-c2csc(N(CCO)CCCn3c(C(F)(F)F)nc4cc(C(F)(F)F)ccc43)n2)cc1,-4,2%,-21,?,-6%,9%
Cc1ccc(CCNC(=O)c2c3c(nc4ccccc24)C(=O)N(C2CCCCC2)C3)cc1,.,-7%,.,-34%,.,4%
O=C(CSc1nc2c([nH]c3ccccc32)c(=O)n1-c1ccccc1)Nc1ccc(Cl)c(Cl)c1,.,0%,.,1%,.,-4%
CCOC(=O)CNC(=O)Nc1cccc(Cl)c1C,0,1%,-2,5%,-11%,2%
Cc1ccc(CN2CCN(Cc3cccn3-c3nccs3)CC2CCO)cc1 (centres undefined),-27,2%,-88*,?,18%,10%
O=C(c1ccc(-c2ccc([N+](=O)[O-])cc2)o1)N1CCCCC1,5,-21%,6,2%,17%,6%
Cc1[nH]n2c(=O)cc(-c3ccc([N+](=O)[O-])cc3)nc2c1-c1ccccc1,15,?,5,?,-12%,-14%
CC(C)CNC(=O)C1CCN(S(=O)(=O)c2ccc3c(c2)OCCO3)CC1,-11,-10%,-3,44%,6%,-17%

# Screens: PubChem BioAssay, National Center for Advancing Translational Sciences (NCATS)
